The results in this text go back to PubChem BioAssay AID1030 (National Center for Advancing Translational Sciences (NCATS), 2008).

Molecules are shown by their SMILES. The whole screen tested about 220,000 compounds, of which about 16,000 (7.3%) were called active. Roughly 25% stayed inconclusive and do not appear here. What follows is part of a selection rich in actives, with near analogues and random picks from the rest. Values without a mark were called inactive. Calls follow the shape of the dose curve; as a rule, active = well fitted inhibition curve with a large enough effect (not every such curve was filed as active); inconclusive = small, poorly fitted or top-dose-only effect, or another doubt; inactive = no such curve, though single readings can be large or run the other way.
Potency is read from the fitted curve at half-maximal effect.

For the experiment, the target named is Aldehyde dehydrogenase 1A1 (Homo sapiens) (UniProt P00352). Briefly: qHTS Assay for Inhibitors of Aldehyde Dehydrogenase 1 (ALDH1A1).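 As to activity, negative = inhibition: plate controls were no enzyme wells and a reference inhibitor.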 Particulars: Purified ALDH1A1, NADH fluorescence, propionaldehyde substrate; series mostly up to 75.3 µM; activity, negative = inhibition: at the top concentration. (In general: Quantitative high-throughput screening tests each substance at several concentrations.)
Sequence of Aldehyde dehydrogenase 1A1 (Homo sapiens) (P00352 whole entry, looked up): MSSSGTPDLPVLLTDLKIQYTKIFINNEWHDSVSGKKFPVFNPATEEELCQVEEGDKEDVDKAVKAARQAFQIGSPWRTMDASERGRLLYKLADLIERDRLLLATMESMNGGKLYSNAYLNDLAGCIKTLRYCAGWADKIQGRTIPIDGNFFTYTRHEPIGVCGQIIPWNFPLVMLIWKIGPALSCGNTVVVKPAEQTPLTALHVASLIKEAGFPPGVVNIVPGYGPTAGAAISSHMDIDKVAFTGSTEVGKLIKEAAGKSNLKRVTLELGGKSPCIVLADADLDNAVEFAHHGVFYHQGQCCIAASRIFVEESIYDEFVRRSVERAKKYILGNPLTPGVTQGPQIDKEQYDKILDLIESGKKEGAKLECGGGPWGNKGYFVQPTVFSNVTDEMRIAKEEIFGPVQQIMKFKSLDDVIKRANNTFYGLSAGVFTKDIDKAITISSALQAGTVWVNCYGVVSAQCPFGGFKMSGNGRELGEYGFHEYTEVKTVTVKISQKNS
Take `CN(Cc1cccc2ncccc12)C(=O)CC1C(=O)NCCN1Cc1ccc(F)cc1` (stereo not given): the “activity, negative = inhibition” value is -10%. `Cc1cc(C)n2nc(C(=O)N3CCN(Cc4ccc5c(c4)OCO5)CC3)nc2n1`: the “activity, negative = inhibition” value was 5.33%. Same read-out and setting: as for `Cc1ccc(CC2CC(=O)N(c3nc(C)cc(C)n3)C2=O)cc1` (stereo not given), the figure is -7.81%.

In the case of `N#Cc1c(N)nc2c(c1N)CC(C(F)(F)F)O2` (stereo not given), the “activity, negative = inhibition” value is -6%. For `COc1cccc(-n2c(=O)c3c(C)c(C(=O)N(C)C)sc3n(CC(=O)NCCc3ccc(OC)c(OC)c3)c2=O)c1`, the “activity, negative = inhibition” value is 7.95%. Same read-out and setting: the figure for `C=C1c2cc(CC)ccc2NC(=O)N1c1ccc(C)cc1` is -14.3%. Still for that read-out and setting: as for `Cc1ccc(S(=O)(=O)NC(C(=O)N2CCOCCOCCOCCOCC2)c2ccccc2)cc1` (stereo not given), the figure is -1.15%; as for `CN1CCN(c2ccc(CNS(=O)(=O)c3cccc(F)c3)cc2)CC1`, 4.18%; as for `N/C(=N\OC(=O)COc1ccc([N+](=O)[O-])cc1)c1ccc(Br)cc1`, 5.49%. Same read-out and setting: the figure for `COc1cc(NC(=O)c2cccnc2SC)cc(OC)c1` is 6.07%. As for `CN(C)CCn1c(=S)[nH]c2ccc(Cl)cc2c1=O`, the “activity, negative = inhibition” value was 7.33%.

`Cc1ccc(S(=O)(=O)NCCc2nnc3ccc(SCc4cccnc4)nn23)cc1`: the “activity, negative = inhibition” value was -5.59%. On the same count and under the same terms, as for `O=C(O)CSCC(=O)Nc1ccc(C(F)(F)F)cc1`, the figure is -4.77%. `CCCCN(C(=O)COc1ccc(NC(C)=O)cc1)C1CCS(=O)(=O)C1` (stereo not given): the “activity, negative = inhibition” value was 1.35%. Take `CC(=O)[C@H](C(c1ccccc1)N1CCOCC1)N1CCOCC1` (stereo not given in full): the activity, negative = inhibition was -3.8% [at 13.5 µM]. Same read-out and setting: the figure for `O=C(NC(=O)c1cc(OCC(F)(F)F)ccc1OCC(F)(F)F)Nc1ccccc1` is 1.1%; for `CC(=C/c1ccccc1)/C=N/NC(=O)c1cc(C)oc1C` it is 13.1%. As for `Cc1cc(NC(=O)COn2nnc3ccccc32)no1`, the “activity, negative = inhibition” value was 1.05%. On to `CCOC(=O)c1sc2nc(C)nc(Nc3ccc(OC)c(OC)c3)c2c1C`, for which the “activity, negative = inhibition” value is -1.57%. The same measure, in the same setting: the figure for `Cn1nnc(NC(=O)CSc2ncn[nH]2)n1` is 3.76%; for `O=C(c1ccccc1Cl)N(Cc1ccccc1F)N1C(=O)CCCC1=O` it is 7.83%.

In the case of `O=C(N/N=C\c1cc(Br)c(Br)o1)C1COc2ccccc2O1` (stereo not given), the Potency was 17.8 µM (active).

In the case of `CC(C)(C)NC(=O)CSC(=Nc1ccccc1F)NC#N`, the Potency is 1.26 µM (active). For the molecule `CSCCC(NS(=O)(=O)/C=C/c1ccccc1)C(=O)N1CCC(C)CC1` (stereo not given), the Potency was 14.1 µM (active). Take `COC(=O)C1=C(C)N(C)C(=S)NC1c1cc(OC)ccc1OC` (stereo not given): the “activity, negative = inhibition” value is 5.5%. As for `C=C(C)Cn1c(N2CCCC2)nc2c1c(=O)[nH]c(=O)n2C`, the “activity, negative = inhibition” value was -7.84%. The same measure, in the same setting: the figure for `CC1CN(C2CCCCC2)c2nc3c(c(=O)n(C)c(=O)n3C)n2C1` (stereo not given) is -10.7%; for `Cc1c(C(=O)N/N=C/c2ccccc2)[nH]c2c([N+](=O)[O-])cccc12` it is 8.46%.

Take `Cc1c(NC(=S)NCc2ccc(F)cc2)cccc1[N+](=O)[O-]`: the Potency was 31.6 µM (active).

With `Cc1cc(C(=O)COC(=O)c2cccs2)c(C)n1-c1c(C)n(C)n(-c2ccccc2)c1=O`, the Potency is 20 µM (active). As for `O=C(Cc1ccc(F)cc1)N1CCN=C1SCc1cccc([N+](=O)[O-])c1`, the “activity, negative = inhibition” value is -8.83%.

As for `Cc1nn(C)c(C)c1CN(C(=O)CCc1nnc(Cc2c[nH]c3ccccc23)o1)C(C)C`, the “activity, negative = inhibition” value was 17%. On to `CCNC(=O)CC1C(=O)N(c2ccc(F)cc2)C(=O)N1Cc1cccs1` (stereo not given), for which the “activity, negative = inhibition” value was -3.81%. Regarding `COc1ccccc1NC(=O)CSc1nnc(Cc2cccn2C)n1-c1ccc(F)cc1`, the Potency is 17.8 µM (active).

With `COc1cc(C(=O)OCc2ccc([N+](=O)[O-])cc2)cc(OC)c1OC`, the “activity, negative = inhibition” value is 7.71%.

For the molecule `COc1ccc2nc(Nc3nc(-c4cc5ccccc5oc4=O)cs3)sc2c1`, the “activity, negative = inhibition” value was 1.54%.

Consider `COc1ccc(NC(=O)N2CCCC(c3nc(-c4ccc(F)cc4)no3)C2)cc1` (stereo not given), for which the “activity, negative = inhibition” value was -1.81%.

On to `COc1ccc(OC)c(-n2c(=S)[nH]c3cc(C(=O)N4CCCCC4)ccc3c2=O)c1`, for which the “activity, negative = inhibition” value is -1.79%.

For `CCCCn1c(N)c(N(CC)C(=O)/C=C/c2ccco2)c(=O)[nH]c1=O`, the “activity, negative = inhibition” value was -2.37%. Still for that read-out and setting: the figure for `CC(NC(=S)Nc1ccc(OC(F)F)cc1)c1ccc(F)cc1` (stereo not given) is -6.11%; for `COC(=O)Cc1ccc(Oc2ncc(C(F)(F)F)cc2Cl)cc1` it is -0.509%; for `COc1ccc(C(=O)NC(=S)Nc2ccc(Cl)cn2)cc1OC` it is 10%. In the case of `Oc1c(C=Nc2cccc3nsnc23)ccc2ccccc12`, the Potency was 2.82 µM (active). As for `CCOc1ccc(C(C)=O)cc1COC(=O)c1cnc(Cl)c(Cl)c1`, the Potency was 0.708 µM (active).

Turning to `COc1ccccc1CNC(=O)CNC(=O)c1cn(-c2ccccc2OC)c(=O)c2ccccc12`, the “activity, negative = inhibition” value was -5.29%. Still for that read-out and setting: as for `COc1ccc(N2C(=O)CC(SC(C)C)C2=O)cc1` (stereo not given), the figure is -19%; as for `CCOC(=O)CCNC(=O)N1CCCC(C(=O)c2ccccc2SC)C1` (stereo not given), 5.76%; as for `O=C(NCC(O)c1ccc([N+](=O)[O-])cc1)C1CCCCC1` (stereo not given), 5.34%. The same measure, in the same setting: as for `COc1ccc(NC(=O)C(Br)C(C)C)cc1` (stereo not given), the figure is 8%. As for `O=C(c1ccc(-n2cnnn2)cc1)N1CCN(C(c2ccccc2)c2ccccc2)CC1`, the “activity, negative = inhibition” value was -14.3%. On to `Cc1cc(C)nc(NNC2=CC(=O)CC(C)(C)C2)n1`, for which the Potency was 25.1 µM (active).

`CC(=O)Nc1ccn(Cc2c(F)cccc2Cl)n1`: the “activity, negative = inhibition” value is 11.3%.

On to `CCOC(=O)C1=C(CC)Nc2ccccc2N=C1N`, for which the “activity, negative = inhibition” value is 10.9%. Still for that read-out and setting: as for `CCC1(C)Cc2c(sc3nnn(CC(=O)Nc4ccc(Cl)cc4)c(=O)c23)CO1` (stereo not given), the figure is 1.5%; as for `C=CCN1C2CCCC1CC(NC(=S)Nc1cccc(OC)c1)C2` (stereo not given), -11.8%.
